From PubChem BioAssay (NCATS)
Inconclusive results are not listed. Activity calls are given as the source filed them. Calls follow the shape of the full dose curve; tested in HEK293 reporter line.

Assay: qHTS for Inhibitors of the Functional Ribonucleoprotein Complex (vRNP) of Lassa (LASV) Arenavirus: LASV Primary Screen - GLuc reporter signal (AID 1347082); also: nearly all actives have a fitted effect of over 60% in size
Conditions: LASV minigenome vRNP, Gaussia luciferase reporter; series mostly up to 57.5 µM; activity change, negative = inhibition: at the top concentration
% is scaled to controls: 0 for no effect and ±100 for the full control effect; potency is read from the fitted curve at half-maximal effect.

Compound | activity change, negative = inhibition | Potency
O=C1N[C@@H](Cc2cnc[nH]2)C(=O)N2CCC[C@@H]12 | 0.011% (inactive) | 
C=C1[C@H]2C[C@H]3[C@H]4N5C[C@]6(C)CCC[C@]47[C@H]([C@H]2O)[C@]3(C[C@]5(O)[C@H]67)[C@@H]1O | 1.6% (inactive) | 
CNC[C@@H](O)[C@@H](O)[C@H](O)[C@H](O)CO | -1.23% (inactive) | 
O=C1C[C@@H](c2ccc(O)c(O)c2)Oc2c1ccc(O[C@@H]1O[C@H](CO)[C@@H](O)[C@H](O)[C@H]1O)c2O | -1.65% (inactive) | 
CC(C)c1cc(C(=O)N2Cc3ccc(CN4CCN(C)CC4)cc3C2)c(O)cc1O |  | 968 nM (active)
NC(=O)Nc1ccc(Cl)c(Cl)c1 | -5.62% [at 115 µM] (inactive) | 
CC(C)(O)c1ccc2c(c1)CCC1C(C)(C(=O)O)CCCC21C (stereo not given) | -2.54% (inactive) | 
O=C1N[C@@H](Cc2c[nH]c3ccccc23)C(=O)N[C@H]1Cc1ccccc1 | -13.5% (inactive) | 
C/C=C(\C)C(=O)O[C@@H]([C@H](O)c1cc2ccc(=O)oc2cc1OC)C(C)(C)O | 1.32% (inactive) | 
Cc1c(O[C@@H]2O[C@H](CO)[C@@H](O)[C@H](O)[C@H]2O)c(CO)c(O[C@@H]2O[C@H](CO)[C@@H](O)[C@H](O)[C@H]2O)c2c1O[C@@H](c1ccccc1)C[C@@H]2O | 7.27% (inactive) | 
CC12CCC(C1)C(C)(C)C2=O (stereo not given) | 2.97% (inactive) | 
c1ccc2nc(-c3ccc4c(c3)OCO4)ccc2c1 | -8.46% (inactive) | 
C[C@]12CCC3C(C[C@@H](O)[C@H]4C[C@@H](O)CC[C@]34C)C1CC[C@@H]2O (stereo not given in full) | -8.79% (inactive) | 
C=C(C)C1CCC(C)(O)CC1 (stereo not given) | -0.235% [at 115 µM] (inactive) | 
N#CC(=C(O)c1ccc(Cl)cc1Cl)c1nc2cc(Cl)ccc2c(=O)[nH]1 | 11.2% (inactive) | 
ClC1=C(Cl)[C@]2(Cl)[C@@H]3[C@@H](Cl)[C@H]4O[C@H]4[C@@H]3C1(Cl)C2(Cl)Cl | -9.31% (inactive) | 
COC(=O)Cc1ccccc1 | -10.7% [at 115 µM] (inactive) | 
COc1c2c(c3c(c1OC)c(=O)c1ccccc1n3C)OCO2 | -4.02% (inactive) | 
CCCCCCOC(=O)CCC | -8.1% [at 115 µM] (inactive) | 
C/C=C(\C)C(=O)OC(C)(C)[C@H]1Cc2cc3ccc(=O)oc3cc2O1 | -18.6% (inactive) | 

Compound | activity change, negative = inhibition | Potency
COc1cc2cc(Oc3ccc4ccc(=O)oc4c3)c(=O)oc2cc1OC1OC(COC(=O)CC(C)(O)CC(=O)O)C(O)C(O)C1O (stereo not given) | 0.166% (inactive) | 
COC(=O)/C=C/c1ccccc1 | -6.32% [at 115 µM] (inactive) | 
CCOC(=O)CC(C)C | -5.51% [at 115 µM] (inactive) | 
C=C(C)[C@@H]1CC[C@@H](C)C[C@@H]1O | -11.2% [at 115 µM] (inactive) | 
CCCCC/C=C\C[C@@H]1O[C@H]1C(O)/C=C\C/C=C\CCCC(=O)O (stereo not given in full) | 2.65% [at 0.757 µM] (inactive) | 
C#CCCC/C(=C\C(=O)N(C)[C@H](C(=O)N(C)[C@H](C(=O)N(C)[C@H](C(=O)N(C)[C@H](C(N)=O)C(C)C)C(C)C)C(C)C)C(C)C)OC | -3.62% (inactive) | 
Cn1c2c(c(=O)c3ccccc31)CCC(C)(C)O2 | -1.97% (inactive) | 
COc1cc(CCc2ccccc2)c(C(=O)O)c(O)c1C/C=C(/C)CCC=C(C)C | -0.547% (inactive) | 
COc1ccc2cc1Oc1ccc(cc1)CC1c3cc(c(OC)cc3CCN1C)Oc1c(OC)c(OC)c(OC)c3c1C(C2)N(C)CC3 (stereo not given) | -12% [at 24.7 µM] (inactive) | 
O=c1[nH]c(=O)c2ncn(C3OC(CO)C(O)C3O)c2[nH]1 (stereo not given) | 24.1% (inactive) | 
Cc1c[nH]c(C=C2C(=O)Nc3ccccc32)c1CCC(=O)O | 0.474% (inactive) | 
O=C1Nc2ccc(Cl)cc2C(C#CC2CC2)(C(F)(F)F)O1 (stereo not given) | 7.05% (inactive) | 
OCCN1C[C@H](O)[C@@H](O)[C@H](O)[C@@H]1CO | -2.99% (inactive) | 
OC[C@H]1O[C@@H](Oc2ccc(O)cc2)[C@H](O)[C@@H](O)[C@H]1O | 0.044% (inactive) | 
O=C(OCC#CCSc1nnc(-c2cccc3ccccc23)o1)c1cc2ccccc2s1 | 6.86% (inactive) | 
CC(C)(O)c1cc2nc(-c3cnc(N)nc3)nc(N3CCOCC3)c2s1 |  | 385 nM (active)
O=C(/C=C/c1ccccc1)NCCc1cnc[nH]1 | 12.5% (inactive) | 
COc1cc2c(c(OC)c1OC)-c1c(cc(OC)c(OC)c1OC)C[C@](C)(O)[C@@H](C)C2 | 8.83% (inactive) | 
COC(=O)C1=CO[C@@H](C)[C@@H]2CN3CC[C@]4(C(=O)Nc5c4ccc(OC)c5OC)[C@H]3C[C@H]12 | -0.197% (inactive) | 
C/C=C\C/C=C/CCCCCCCCOC(C)=O | -19.2% [at 115 µM] (inactive) | 
